From PubChem BioAssay (NCI)
Compounds without any hit were thinned out: in the full panel of roughly 83,000, 20% have a hit.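 Single-dose data. Exposure time 48 hours. Values below 10 considered active.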 Unmarked numbers belong to inactive results. Activity calls are given as the source filed them.

Key:
Experiment in all cases: NCI-60 one-dose screen, 48 h (100 = growth as untreated, 0 = no growth, -100 = all killed)
Settings in all cases: 10 µM
[1] = test system: SK-MEL-2 melanoma
[2] = test system: EKVX NSCLC
[3] = test system: SN12C renal
[4] = test system: UO-31 renal
[5] = test system: TK-10 renal
[6] = test system: ACHN renal
[7] = test system: CAKI-1 renal
[8] = test system: A498 renal
[9] = test system: CCRF-CEM leukemia
[10] = test system: MOLT-4 leukemia
[11] = test system: RPMI-8226 leukemia
[12] = test system: OVCAR-8 ovarian
[13] = test system: OVCAR-5 ovarian
[14] = test system: OVCAR-4 ovarian
[15] = test system: SK-OV-3 ovarian
[16] = test system: IGROV1 ovarian
[17] = test system: OVCAR-3 ovarian
[18] = test system: HS 578T breast
[19] = test system: NCI/ADR-RES ovarian
[20] = test system: SR leukemia

In the case of `CO[C@@H]1CSSC1Cn1nc(-c2ccc(Oc3ccccc3)cc2)c2c(N)ncnc21` (stereo not given in full), the growth [1] was 27.2%, the growth [2] was 25.3% and the growth [3] was 60.6%. It also gave a growth [4] of 21.3%, a growth [5] of 20.3% and a growth [6] of 40.4%. The growth [7] was 32.4%, the growth [8] was 80.8% and the growth [9] was -8.26% (active). For the same molecule, the growth [10] was -16.6% (active), the growth [11] was 34.6% and the growth [12] was 75.5%. For the same molecule, the growth [13] was 62.5%, the growth [14] was 53.3% and the growth [15] was 1.98% (active). The growth [16] was 53.1%, the growth [17] was 56% and the growth [18] was 61.6%. For the same molecule, the growth [19] was 57.5%.
In the case of `COc1ccsc1/C=N/NC(=O)c1[nH]c2ccc(Br)cc2c1-c1ccccc1`, the growth [1] was 20.7%, the growth [2] was 15.2% and the growth [3] was -3.76% (active). For the same molecule, the growth [4] was 11.4%, the growth [5] was 16.1% and the growth [6] was -0.91% (active). For the same molecule, the growth [7] was 3.46% (active), the growth [8] was 20.3% and the growth [9] was -12.5% (active). The growth [10] was -11.4% (active), the growth [11] was -13.6% (active) and the growth [12] was -16.2% (active). It also gave a growth [13] of 26.6%, a growth [14] of 22.1% and a growth [15] of 20.9%. For the same molecule, the growth [16] was 22.6%, the growth [17] was 25.8% and the growth [18] was -1.24% (active). For the same molecule, the growth [19] was -23.9% (active).
`COc1ccc(N(C)c2cc(C#N)nc3ccccc23)cc1N` was tested, and the growth [1] was 4.88% (active), the growth [2] was 20.5% and the growth [3] was 5.85% (active). It also gave a growth [4] of 20.6%, a growth [5] of 76.7% and a growth [6] of 23.5%. For the same molecule, the growth [7] was 26.1%, the growth [8] was 113% and the growth [9] was 5.77% (active). For the same molecule, the growth [10] was 15.4%, the growth [11] was 19.9% and the growth [12] was 14.1%. For the same molecule, the growth [13] was 34.6%, the growth [14] was 55% and the growth [15] was 23.8%. For the same molecule, the growth [16] was 17.1%, the growth [17] was 7.72% (active) and the growth [18] was 36.9%. The growth [19] was -31.7% (active).
With `CS(=O)(=O)Nc1ccc(-c2ccc3c(c2)ncn3-c2ccc(NC(=O)Nc3ccc(Cl)c(C(F)(F)F)c3)cc2)cc1` the growth [1] was -83% (active), the growth [2] was -60.3% (active) and the growth [3] was -68.7% (active). The growth [4] was -65.1% (active), the growth [5] was -6.45% (active) and the growth [6] was -63.7% (active). The growth [7] was -55.2% (active), the growth [8] was -85.9% (active) and the growth [9] was -31.7% (active). For the same molecule, the growth [10] was -36.8% (active), the growth [11] was -28.6% (active) and the growth [12] was -34.8% (active). For the same molecule, the growth [13] was -84.9% (active), the growth [14] was -47.2% (active) and the growth [15] was -53.4% (active). For the same molecule, the growth [16] was -43.1% (active), the growth [17] was -54.3% (active) and the growth [18] was -33.2% (active). The growth [19] was -1.05% (active).
In the case of `CC[C@]12C=CCN3CC[C@@]4(c5cc(C#CCNc6ccc(C)c(Nc7nccc(-c8cccnc8)n7)c6)c(OC)cc5N(C)[C@H]4[C@@](O)(C(=O)OC)[C@@H]1OC(C)=O)C32` (stereo not given in full), the growth [1] was 61.7%, the growth [2] was 55.9% and the growth [3] was 45.3%. The growth [4] was 46.9%, the growth [5] was 88% and the growth [6] was 51.4%. The growth [7] was 40.4%, the growth [8] was 68.1% and the growth [9] was 18.8%. The growth [20] was 21.3%, the growth [11] was 38.5% and the growth [12] was 48.6%. It also gave a growth [13] of 81.9%, a growth [14] of 41.4% and a growth [15] of 110%. The growth [16] was 60.7%, the growth [17] was 48.1% and the growth [18] was 55.7%. For the same molecule, the growth [19] was 54.4%.
`Cc1cc(C)nc(NS(=O)(=O)c2ccc(N/C(N)=N/c3nccc(-c4cccs4)n3)cc2)n1` was tested, and the growth [1] was 108%, the growth [2] was 83.5% and the growth [3] was 96.9%. For the same molecule, the growth [4] was 59.1%, the growth [5] was 117% and the growth [6] was 94.8%. The growth [7] was 74.2%, the growth [8] was 117% and the growth [9] was 95%. For the same molecule, the growth [20] was 92.3%, the growth [11] was 87% and the growth [12] was 101%. The growth [13] was 107%, the growth [14] was 93.6% and the growth [15] was 84.4%. For the same molecule, the growth [16] was 72.6%, the growth [17] was 107% and the growth [18] was 77.7%. It also gave a growth [19] of 101%.
For `O=C(NCCCCC(c1ccc(F)cc1)c1ccc(F)cc1)NCCCc1cccnc1`, the growth [1] was -1.41% (active), the growth [2] was 27.4% and the growth [3] was 23.9%. The growth [4] was 26.2%, the growth [5] was 46.2% and the growth [6] was 37.5%. For the same molecule, the growth [7] was 29.8%, the growth [8] was 84.2% and the growth [9] was -25.4% (active). For the same molecule, the growth [11] was -42.1% (active), the growth [12] was 11.4% and the growth [13] was 27.9%. For the same molecule, the growth [14] was 20.6%, the growth [15] was 23.6% and the growth [16] was 31.6%. For the same molecule, the growth [17] was 26.5%, the growth [18] was 56.4% and the growth [19] was 12.9%.
`Cc1cc(C)nc(SCC(=O)Nc2ccc(S(N)(=O)=O)cc2)n1` gave a growth [1] of 103%, a growth [2] of 99.8% and a growth [3] of 105%. The growth [4] was 87.1%, the growth [5] was 102% and the growth [6] was 101%. The growth [7] was 96.5%, the growth [8] was 123% and the growth [9] was 97.1%. It also gave a growth [11] of 99.5%, a growth [12] of 105% and a growth [13] of 107%. For the same molecule, the growth [14] was 112%, the growth [15] was 106% and the growth [16] was 109%. The growth [17] was 113%, the growth [18] was 114% and the growth [19] was 106%.
In the case of `O=C(Nc1ccc(I)cc1F)c1cc(-c2ccc(F)cc2F)ccc1O`, the growth [1] was -39.9% (active), the growth [2] was 0.815% (active) and the growth [3] was -4.86% (active). The growth [4] was -0.556% (active), the growth [5] was 19.9% and the growth [6] was -5.83% (active). The growth [7] was -21% (active), the growth [8] was -21.3% (active) and the growth [9] was 7.55% (active). For the same molecule, the growth [10] was -0.655% (active), the growth [11] was -18.1% (active) and the growth [12] was 8.5% (active). For the same molecule, the growth [13] was 3.54% (active), the growth [15] was -10.6% (active) and the growth [16] was 22.7%. For the same molecule, the growth [17] was -1.28% (active), the growth [18] was 2.66% (active) and the growth [19] was -8.34% (active).
For `COc1ccc(/C(C)=N/N=C2C(=O)N(C)c3ccc(Br)cc32)cc1S(N)(=O)=O`, the growth [1] was 81.7%, the growth [2] was 56.7% and the growth [3] was 68.7%. For the same molecule, the growth [4] was 65.1%, the growth [5] was 105% and the growth [6] was 69.3%. For the same molecule, the growth [7] was 41%, the growth [8] was 99.6% and the growth [9] was 89.1%. It also gave a growth [11] of 79.3%, a growth [12] of 27.4% and a growth [13] of 81.4%. The growth [14] was 48.4%, the growth [15] was 58.8% and the growth [16] was 71.5%. For the same molecule, the growth [17] was 69.6%, the growth [18] was 39.7% and the growth [19] was 68.2%.
For `COc1cc(/C=C/C(=O)c2ccc(F)cc2)ccc1Oc1nc(Nc2ccc(F)cc2)nc(N(C)C)n1`, the growth [1] was 61%, the growth [2] was 50.1% and the growth [3] was 60.1%. The growth [4] was 47.1%, the growth [5] was 99.4% and the growth [6] was 50.9%. For the same molecule, the growth [7] was 58%, the growth [8] was 86.5% and the growth [9] was 15.2%. For the same molecule, the growth [20] was 4.07% (active), the growth [11] was 24.2% and the growth [12] was 42.7%. It also gave a growth [13] of 93.1%, a growth [14] of 56.1% and a growth [15] of 103%. For the same molecule, the growth [16] was 93.8%, the growth [17] was 64.2% and the growth [18] was 59.3%. It also gave a growth [19] of 50.6%.
Molecule `CC(=O)Nc1ccc(-n2cnc3cc(-c4ccc(NS(C)(=O)=O)cc4)ccc32)cc1` has a growth [1] of 73.2%, a growth [2] of 61% and a growth [3] of 46.3%. It also gave a growth [4] of 32.1%, a growth [5] of 83.7% and a growth [6] of 52.3%. The growth [7] was 17.5%, the growth [8] was 86.5% and the growth [9] was 36.1%. For the same molecule, the growth [20] was 21.8%, the growth [11] was 55.8% and the growth [12] was 66.9%. The growth [13] was 79.3%, the growth [14] was 60% and the growth [15] was 87.9%. The growth [16] was 36.4%, the growth [17] was 63.1% and the growth [18] was 57.9%. It also gave a growth [19] of 70.5%.
Work on `O=C(Nc1cccc(-c2cn(-c3ccc4oc(=O)ccc4c3)nn2)c1)Nc1cc(C(F)(F)F)cc(C(F)(F)F)c1` yielded a growth [1] of 29.6%, a growth [2] of 13.5% and a growth [3] of 24.6%. It also gave a growth [4] of 30.9%, a growth [5] of 50.9% and a growth [6] of 12.5%. The growth [7] was 36.2%, the growth [8] was 19.6% and the growth [9] was 27.1%. For the same molecule, the growth [10] was 11.7%, the growth [11] was 6.66% (active) and the growth [13] was 66.4%. The growth [14] was 7.53% (active), the growth [15] was 36.5% and the growth [16] was 29.9%. The growth [17] was 16.2%, the growth [18] was 27.7% and the growth [19] was 50.4%.
`Cc1ccc2nc(-c3ccc(-c4nnc(SCC(=O)Nc5ccc(Br)cc5)o4)cc3)[nH]c2c1` showed a growth [1] of 83.8%, a growth [2] of 85.1% and a growth [3] of 51%. The growth [4] was 51.5%, the growth [5] was 74.7% and the growth [6] was 67.8%. It also gave a growth [7] of 76.5%, a growth [8] of 83.4% and a growth [9] of 38.2%. For the same molecule, the growth [20] was 16.1%, the growth [13] was 92.4% and the growth [14] was 76.8%. The growth [15] was 72.1%, the growth [16] was 91.2% and the growth [17] was 82.9%. The growth [18] was 70.8% and the growth [19] was 61.3%.
Molecule `CN1CCN(c2ccc(Nc3nc(N4CCN(S(=O)(=O)c5ccc(Cl)cc5)CC4)c4sccc4n3)cc2)CC1` has a growth [1] of 79.4%, a growth [2] of 62.1% and a growth [3] of 91.9%. For the same molecule, the growth [4] was 64.2%, the growth [5] was 85.9% and the growth [6] was -64.4% (active). For the same molecule, the growth [7] was 7.7% (active), the growth [8] was 125% and the growth [9] was 1.87% (active). The growth [11] was -23.6% (active), the growth [12] was -82.9% (active) and the growth [13] was -80.9% (active). For the same molecule, the growth [14] was -82.6% (active), the growth [15] was 116% and the growth [16] was 84.3%. The growth [17] was -34.9% (active), the growth [18] was 83.9% and the growth [19] was 16.1%.
`COc1ccc(C2NC(=S)NC(C)=C2C(=O)OC(C)C)cc1OC` (stereo not given) was tested, and the growth [1] was 114%, the growth [2] was 97.9% and the growth [3] was 101%. The growth [4] was 83.5%, the growth [5] was 106% and the growth [6] was 107%. It also gave a growth [7] of 97.4%, a growth [8] of 114% and a growth [9] of 95.9%. It also gave a growth [20] of 101%, a growth [11] of 104% and a growth [12] of 106%. The growth [13] was 105%, the growth [14] was 99.3% and the growth [15] was 135%. It also gave a growth [16] of 109%, a growth [18] of 89.8% and a growth [19] of 102%.
